# A selection: hits, their analogues and other compounds. The true share with any hit is near 12%.
# BAZ2B inh = inhibitors of human BAZ2B bromodomain | Potency, µM (series often up to 114 µM), for inactives: top-dose activity change, negative = inhibition, usual class: inhibitors | AlphaScreen BAZ2B-H3K14Ac peptide displacement | AID 504333 | 4.4% of 360,000 active; also: % is scaled to controls: 0 for no effect and ±100 for the full control effect; nearly all actives have a fitted effect of over 60% in size
#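 Compounds, titrated to a top concentration of 110 uM, were incubated 30 min at room temperature with preformed BAZ2B/acetyl-K14 H3 peptide complex (50 nM each). Proximity signal was measured by AlphaScreen after 20 min with beads.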
# PLK1 PBD inh = blocks phosphopeptide binding to human PLK1 polo-box domain; P53350; Plk1 PBD binding of FITC phosphopeptide, fluorescence polarization; Potency, µM, inactives show max response, negative = inhibition, hits mostly inhibitors; 2.8% of 360,000 active; AID 720504; also: series mostly up to about 57 µM; % is scaled to controls: 0 for no effect and ±100 for the full control effect; nearly all actives have a fitted effect of over 65% in size
# JMJD2A Tudor inh = inhibitors of human JMJD2A Tudor domain | O75164 | AlphaScreen JMJD2A-Tudor / H3K4me3 peptide binding | Potency, µM (titrated, usually from 114 µM), for the others: at the top dose activity change, negative = inhibition, usual class: inhibitors | 4.4% of 390,000 active; also: % is scaled to controls: 0 for no effect and ±100 for the full control effect; nearly all actives have a fitted effect of over 50% in size
# HP1b binding inh = HP1-beta chromodomain-methylated histone interaction inhibition | P83916 | AlphaScreen HP1-beta / biotin-H3K9me3 peptide binding | Potency, µM (series often up to 114 µM), for inactives: at the highest dose activity change, negative = inhibition, usual class: inhibitors | 0.56% of 390,000 active | AID 540317; also: nearly all actives have a fitted effect of over 70% in size
#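 AlphaScreen: HP1-beta (50 nM) preformed 30 min with biotin-H3(1-18)K9me3 peptide (50 nM) in PBS pH 7.4, 0.01% Tween-20. Compound added for 30 min at RT, then streptavidin donor/nickel chelate acceptor beads (10 ug/mL) for 30 min.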
# G9a block = blocks human histone lysine methyltransferase G9a; Q96KQ7; G9a H3K9 monomethylation, AlphaScreen, 2 h; Potency, µM (titrated, usually from 102 µM), inactives show at the top dose activity, negative = inhibition, usual class: inhibitors; 8.8% of 350,000 active; AID 504332; also: % is scaled to controls: 0 for no effect and ±100 for the full control effect; nearly all actives have a fitted effect of over 75% in size
#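 Enzyme 20 nM + cpd, 15 min RT; add b-H3K9 pep 500 nM / SAM 20 uM; 2 h RT; anti-H3K9me1 Ab 0.5 ug/mL + SA donor / anti-rabbit acceptor beads 20 ug/mL each, 10 min; AlphaScreen read.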
# Sfp PPTase inh = blocks B. subtilis Sfp PPTase activity; Q9F4F7; Biochemical Sfp PPTase activity, qHTS; Potency, µM, for inactives: largest response in the series, negative = inhibition, usual class: inhibitors; 3.5% of 310,000 active; AID 1490;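 also: the enzyme is Sfp with the accession as filed and its product quenches rhodamine fluorescence; 0% = enzyme reaction without inhibitor and -100% = no enzyme wells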
#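 Buffer: 50 mM Hepes-Na pH 7.6, 10 mM MgCl2, 0.01% Nonidet P-40, 0.01% BSA. Enzyme 15 nM, pre-exposed to compound 15 min; substrates then added and fluorescence change tracked over 30 min.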
# Active calls of the source: *; ? = inconclusive; nt = no result shown; [ ] = dose if it differs, or a comment. Calls follow the shape of the dose curve; as a rule, active = well fitted curve in the direction sought with a large enough effect; inconclusive = small, poorly fitted or top-dose-only effect, or another doubt; inactive = no such curve, though single readings can be large; an effect the other way counts as inactive or inconclusive. Potency is read from the fitted curve at half-maximal effect.
SMILES,BAZ2B inh,PLK1 PBD inh,JMJD2A Tudor inh,HP1b binding inh,G9a block,Sfp PPTase inh
CN1C(=O)C(Cc2ccc(OCc3ccccc3)cc2)C(=O)N(C)C1=O,-19.9%,-13.8%,-12.4%,45.6%,79.4µM*,-26.6%
COc1ccccc1N=Nc1ccc(N)c(C)c1,35.5µM*,-13.3%,44.7µM*,?,24.5%[2.33 µM],1.0%
CCN1C[C@]2(COC)CC[C@H](OC)[C@@]34C5C[C@@H]6[C@@H](OC)C[C@@]7(OCO[C@@]7([C@@H](O)C23)[C@@H]14)C5[C@H]6OC (stereo not given in full),nt,nt,nt,nt,47.7%[59 µM],7.3%
C#C[C@]1(O)CCC2C3CCC4=C/C(=N/OCC(=O)NC(C)C(=O)NC(CCSC)C(=O)O)CC[C@]4(C)C3CC[C@@]21C (stereo not given in full),2.3%,?,-17.1%,44.7%,56.2µM*,-23.3%
COc1ccc(CNCCc2c(C)[nH]c3ccc(OC(F)(F)F)cc23)c(OC)c1,56.2µM*,-12.0%,17.8µM*,?,44.7µM*,?
Cc1ccc(N2C(=O)NC(=O)C3(Cc4ccccc4N4CCN(c5ccccc5)CC43)C2=O)cc1 (stereo not given),-32.4%,-14.6%,-33.3%,14.0%,7.08µM*,-12.2%
COc1ccc2[nH]c(C)c(CCNCc3cc(OC)c4c(c3)OCO4)c2c1,44.7µM*,-11.6%,1.26µM*,?,?,nt
CC/C(=N\Nc1cccc2ccccc12)c1c(O)[nH]c(=O)[nH]c1=O,?,-8.6%,79.4µM*,-14.1%,1.58µM*,?
CCCCCCCCCC(CC)c1ccc(S(=O)(=O)O)cc1 (stereo not given),nt,nt,nt,nt,11.0%[59 µM],18.3%
CCC1C(c2cc(OC)c(OC)c(OC)c2)c2cc3c(cc2OC1N1CCCC1)OCO3 (stereo not given),nt,3.3%,?,?,nt,nt
COC(=O)[C@@H]1N=C(c2ccc(OC)cc2)O[C@]12C(=O)N(C)c1ccc(Cl)cc12,nt,-11.2%,nt,nt,nt,nt
COC(=O)C1=C(c2cc3ccccc3s2)C[C@@H]2CC[C@H]1N2C,-9.4%,-3.8%,-28.3%,19.8%,-1.9%[0.501 µM],nt
O=c1c2ccccc2nc(/C=C\c2ccccc2F)n1-c1ccc(O)cc1,-5.8%,nt,-15.0%,18.1%,9.8%[59 µM],nt
C[C@H]1CN(C2CCC(C#N)(c3ccc(F)cc3)CC2)CC[C@@]1(C(=O)O)c1ccccc1 (stereo not given in full),nt,nt,nt,nt,25.5%[21.5 µM],11.4%
O=c1[nH]c(=S)[nH]c(O)c1N=Nc1cc(S(=O)(=O)Nc2ccc(Cl)cc2)ccc1Cl,35.5µM*,29.9µM*,35.5µM*,39.8µM*,?,nt
Cc1noc(C)c1C(=O)N1CCC2(CCCN(CC(C)C)C2)CC1,nt,nt,nt,nt,7.0%[12.7 µM],4.0%
Cc1c(C=O)c2ccccc2n1Cc1ccccc1,-5.5%[57.1 µM],-9.5%,-16.6%,31.5%,nt,-1.8%
O=C1/C(=C/c2ccccc2Cl)N2CCC1CC2,-9.5%,21.2µM*,-0.7%[11.4 µM],6.2%,-20.3%,-4.5%
Cc1cc(C)cc(N2C(=O)NC(=O)/C(=C\C=C\c3ccco3)C2=O)c1,?,1.68µM*,?,?,11.2µM*,44.7µM*
CC(=O)OCC1=C(C(=O)O)N2C(=O)[C@@H](N)[C@@H]2SC1,nt,nt,nt,nt,0.4%[5.15 µM],22.4µM*
O=c1[nH]c(=S)n(C2CC2)c(O)c1C=NCCN1CCOCC1,2.8%,-1.6%,-13.2%,16.6%,1.6%,-7.2%
COc1ccccc1OCC#CCN1CCCC(C)C1 (stereo not given),25.1µM*,-1.3%,11.2µM*,?,nt,-0.3%
CCOC(=O)[C@]12Cc3ccccc3[C@H]1N(Cc1ccccc1)C(=O)c1cc(OC)ccc12,nt,-28.1%,nt,nt,nt,nt
Cc1ccccc1O,nt,-8.3%,-10.2%,24.2%,nt,nt
